Screens deposited in PubChem by National Center for Advancing Translational Sciences (NCATS).
Shiga toxin inh – Shiga toxin inhibition; 290,000 tested, 9.2% active; inhibition, % at 38.7 µM; Vero cells, Shiga toxin protein synthesis inhibition reporter; in the data active = inhibition mostly above about 28%, no sharp cut-off; inactive = mostly below about 43%; note: 0% is about no effect
Pf growth 96h – P. falciparum growth inhibition at 96 hours. AID 504834. P. falciparum luciferase reporter growth, 96 h. Potency, µM (titrated, usually from 28.7 µM), for inactives: at the highest dose activity change, negative = inhibition, most hits filed as inhibitors. 320,000 tested, 6.9% active; note: potency is the fitted concentration of half-maximal effect; % is set by controls: 0 for no effect and ±100 for the full control effect
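Erythrocytes infected with luciferase-expressing P. falciparum were dispensed at 2% hematocrit and 0.05% parasitemia (final), then incubated with compounds 96 hours at 37 C in 5% CO2. Luminescence after detection reagent addition reported growth.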
FBPA Giardia inh – blocks Giardia fructose-bisphosphate aldolase activity; AID 2451; 290,000 tested, 0.71% active; Potency, µM (highest dose often 59.6 µM), without a hit: at the top dose activity, negative = inhibition, hits mostly inhibitors; purified Giardia FBPA; A8B2U2; note: potency is the fitted concentration of half-maximal effect; % is set by controls: 0 for no effect and ±100 for the full control effect; nearly all actives have a fitted effect of over 55% in size
Target sequence (A8B2U2 whole entry, looked up): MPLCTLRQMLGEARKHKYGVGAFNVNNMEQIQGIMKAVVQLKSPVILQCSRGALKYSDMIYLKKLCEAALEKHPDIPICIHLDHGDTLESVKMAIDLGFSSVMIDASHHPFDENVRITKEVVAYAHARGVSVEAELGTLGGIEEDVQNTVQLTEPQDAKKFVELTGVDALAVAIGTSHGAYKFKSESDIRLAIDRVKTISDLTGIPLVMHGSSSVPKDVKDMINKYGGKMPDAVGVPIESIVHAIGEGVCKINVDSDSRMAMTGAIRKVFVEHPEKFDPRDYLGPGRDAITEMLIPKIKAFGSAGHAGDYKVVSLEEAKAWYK
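40 nM FBPA preincubated 10 min at RT with compound (up to 57.5 uM final), then substrate plus GAPDH/TPI/NAD/arsenate coupling and diaphorase/resazurin added. Fluorescence read after 20 min at RT, 525/598 nm.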
NS1 inh – blocks influenza NS1 protein function; Potency, µM (titrated, usually from 46.1 µM), for the others: at the top dose activity, positive = more growth; 270,000 tested, 0.4% active; calls by dose curve; note: potency is the fitted concentration of half-maximal effect; actives are rising curves; nearly all actives have a fitted effect of over 50% in size
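Compounds were scored for reversing the slow growth caused by influenza A NS1 in S. cerevisiae, measured by optical density at 600 nm. Assay medium contained 2% galactose at pH 6.0; NS1-free yeast of the same strain were the positive control.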
Pf growth 48h – inhibits P. falciparum growth in the first generation, 48 h; P. falciparum luciferase growth in erythrocytes, 48 h; Potency, µM (doses to about 28.7 µM), without a hit: at the top dose activity change, negative = inhibition, usual class: inhibitors; 310,000 tested, 5.9% active; note: potency is the fitted concentration of half-maximal effect; % is set by controls: 0 for no effect and ±100 for the full control effect
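Erythrocytes infected with P. falciparum carrying an integrated firefly luciferase reporter (2% hematocrit, 0.1% parasitemia final) were exposed to compounds in RPMI 1640 with 0.5% Albumax at 37 C, 5% CO2. Growth inhibition was scored as reduced luminescence.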
Cycloheximide cs – counter-screen for Shiga toxin inhibitors: cycloheximide protein synthesis inhibition | cell reporter, cycloheximide protein synthesis inhibition counterscreen | max response, % | 300,000 tested, 12% active; in the data active = max response mostly above about 13%, no sharp cut-off; inactive = mostly below about 14%; note: read at 38.3 µM for the half of the compounds with a filed dose; 0% is about no effect
* hit, by the source's call; i = inactive; ? = inconclusive; · = not tested or not shown; [ ] = remark or other dose. Compounds with a hit are over-represented: about 21% of the library has one in this group of screens. Unless noted, calls come from the whole dose curve; as a rule, active = well fitted curve in the direction sought with a large enough effect; inconclusive = small, poorly fitted or top-dose-only effect, or another doubt; inactive = no such curve, though single readings can be large; an effect the other way counts as inactive or inconclusive.

SMILES	Shiga toxin inh	Pf growth 96h	FBPA Giardia inh	NS1 inh	Pf growth 48h	Cycloheximide cs
CC(=O)N1CCC2(CCCN(c3ccccc3)C2)CC1	·	·	-13%	·	·	·
CCOc1ccccc1NC(=O)c1nnn(CC(=O)Nc2cc(C)cc(C)c2)c1N	18	?	·	4%	13%	3
Cc1ccccc1NC(=O)c1ccc2c(c1)N(C)CCS2	32*	13µM*	-9%	-8%	39%	28*
COc1ccc(-c2nc3ccccc3s2)cc1	18	22%	-5%	-8%	95%	16*
CSCCC(NC(=O)CCC(=O)OCC(=O)[C@@]1(O)CCC2[C@@H]3CCC4=CC(=O)C=C[C@]4(C)C3[C@@H](O)C[C@@]21C)C(=O)O (stereo not given in full)	21	?	3%	2%	5.2µM*	2
Cc1ccc(SCc2cc(=O)n(C)[nH]2)cc1	55*	-15%	-6%	·	17%	8
COc1cc(Cl)c(C)cc1NC(=O)COC(=O)CCc1nc2ccccc2c(=O)[nH]1	·	30%	·	·	-4%	·
Cc1ccc(S(=O)(=O)N2CCC(=O)N(C(COC(=O)Nc3ccccc3)Cc3ccccc3)CC2)cc1 (stereo not given)	21	15µM*	0%	19%	?	11
O=C(O)c1ccc2c3c(cccc13)C(=O)N(c1ccccc1)C2=O	-19	?	-12%	1%	0%	-3
CCn1c(CNc2ccc(OC)cc2)nnc1SCC(=O)N1CCCc2ccccc21	33	-15%	?	1%	?	12
Nc1ncc([N+](=O)[O-])cc1Br	-10	64%	0%	-5%	37%	-1
OCc1nc2ccccc2n1/N=C/c1cccs1	19	3%	0%	-3%	24%	0
NS(=O)(=O)c1ccc(CCNC(=O)c2ccc[nH]c2=S)cc1	-5	20%	5%	4%	13%	-1
Cc1nn2cc(-c3ccccc3)nc2[nH]c1=O	21	0.66µM*	-20%	-2%	?	12
O=C(CCSc1ccccc1)Nc1nnc(-c2ccccc2)o1	-11	-41%	24%	-10%	·	-3
CNc1ccc(C(=O)OCC(=O)NCc2ccc3c(c2)OCO3)cc1[N+](=O)[O-]	·	-7%	·	·	-9%	·
CC(=O)c1cccc(NC(=O)N2CCCc3ccccc32)c1	58	-17%	?	-10%	83%	21*
CCOC(=O)c1ccc2nc(C)c(CCC(C)=O)c(Cl)c2c1	93*	80%	-2%	-20%	60%	39*
Cn1c(=O)c2c(nc(Sc3ncnn3CC(=O)NC3CCCCC3)n2C)n(C)c1=O	12	0%	6%	3%	-9%	-4
COc1cc(CNc2ccc3[nH]c(=O)[nH]c3c2)ccc1OCc1ccc(Cl)cc1	45*	10%	-8%	-2%	2%	29*
COc1ccc(N2CCN(C(=O)c3ccc(CS(=O)(=O)c4ccc(Br)cc4)o3)CC2)cc1	13	?	·	5%	?	-1
CCOC(=O)c1sc(NC(=O)Nc2ccc(F)cc2)nc1C	121*	-22%	-14%	-1%	81%	93*
Cc1ccc(-n2c(C)c([N+](=O)[O-])c3ccc(O)c(CN(C)C)c32)cc1	-16	·	3%	?	13µM*	-3
O=C(Nc1ccccc1)Nc1cccc(-c2cn3cccnc3n2)c1	-4	33%	-1%	-11%	0%	-3
CN(C)N1C(N)=C(C#N)C(c2cccs2)C2=C1CC(C)(C)CC2=O (stereo not given)	17	36%	18µM*	·	?	1
SMILES	Shiga toxin inh	Pf growth 96h	FBPA Giardia inh	NS1 inh	Pf growth 48h	Cycloheximide cs
O=C(CS(=O)(=O)Cc1ccccc1)N1CCN(c2ccccc2F)CC1	22	21%	0%	-3%	6%	14
COc1ccc(S(=O)(=O)N2CCC(C(=O)Nc3ccc(F)cc3)CC2)c2cccnc12	-10	0%	-17%	·	1µM*	2
O=C(c1ccccc1)c1ccccc1C(=O)N1CCN(C(=O)c2ccccc2)CC1	49	-2%	5%	-2%	24%	10
Cc1cc2cc(CCNC(=O)c3ccc(C)c([N+](=O)[O-])c3)c(=O)[nH]c2cc1C	-10	?	18%	26%	-29%	-3
CC(C)CCNC(=O)[C@H](CC(C)C)NC(=O)[C@H]1O[C@@H]1C(=O)O	-3	2.1µM*	6%	2%	3.7µM*	-2
CC(c1ccccc1)n1c(SCC(=O)N2CC(=O)Nc3ccccc32)nc2ccccc2c1=O (stereo not given)	-12	5.2µM*	-4%	?	13µM*	-7
C=CCN1C(=O)CSc2ccc(C(=O)NCc3cccs3)cc21	9	?	-3%	·	7%	-2
CNC(=O)c1[nH]cnc1C(=O)Nc1ccc(C)cc1	9	-9%	-11%	-3%	13%	9
